FBA Mtb inh = inhibitors of M. tuberculosis fructose-bisphosphate aldolase | P9WQA3 | purified M. tuberculosis FBA, fluorescence read-out | inhibition, % at 1 µM | 2.3% of 360,000 active; in the data active = inhibition above about 27%
Target sequence (P9WQA3 whole entry, looked up): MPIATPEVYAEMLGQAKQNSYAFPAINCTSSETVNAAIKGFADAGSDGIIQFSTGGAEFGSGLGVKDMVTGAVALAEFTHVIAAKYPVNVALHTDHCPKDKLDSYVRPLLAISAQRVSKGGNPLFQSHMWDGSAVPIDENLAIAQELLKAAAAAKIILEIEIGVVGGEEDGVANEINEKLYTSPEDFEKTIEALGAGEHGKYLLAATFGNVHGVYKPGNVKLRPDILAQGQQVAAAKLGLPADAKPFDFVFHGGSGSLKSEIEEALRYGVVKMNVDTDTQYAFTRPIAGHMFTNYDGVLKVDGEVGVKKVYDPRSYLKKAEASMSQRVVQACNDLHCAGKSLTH
3CLpro inhibitor = SARS-CoV 3CLpro protease inhibition; recombinant SARS-CoV 3CLpro, quenched FRET peptide cleavage; inhibition, % at 6 µM; 0.14% of 290,000 active; AID 1706; in the data active = inhibition above about 12%
Vc quorum ag = inducers of Vibrio cholerae quorum light production without autoinducers | V. cholerae BH1578 lux reporter, luminescence, 6 h | activation, % at 18.7 µM | 0.16% of 350,000 active | AID 588436; in the data active = activation mostly above about 9.7%, no sharp cut-off
GDH-TPI inh = counter-screen for M. tuberculosis FBA inhibitors: GDH-TPI coupled enzymes | GDH-TPI coupled enzyme counterscreen, NADH absorbance | inhibition, % at 4.8 µM | 1.2% of 360,000 active | AID 588335; in the data active = inhibition above about 30%
PrPC surface inh = cell surface PrPC inhibition, primary TR-FRET screen; TR-FRET read-out; P04156; 0.43% of 370,000 active; inhibition, % at 13.8 µM; in the data active = inhibition above about 24%
Numbers stand for hits; - = inactive; . = not tested or not shown; + = active, no number. A selection: hits, their analogues and other compounds. The true share with any hit is near 3.9%.

SMILES	FBA Mtb inh	3CLpro inhibitor	Vc quorum ag	GDH-TPI inh	PrPC surface inh
O=C(O)Cn1cc(C(=O)c2ccco2)c2ccccc21	-	-	-	32.4	-
CCOC(=O)[C@]12Cc3cc(Cl)ccc3[C@H]1N(C1CCCCC1)C(=O)c1cc(OC)ccc12	.	.	.	.	47
CCN1CCN(C(=O)c2cc3c(=O)n4ccccc4nc3s2)CC1	192.3	-	-	-	-
Cc1ccc(S(=O)(=O)N(C)C)cc1NC(=O)COC(=O)c1ccc2c(c1)OCCO2	-	-	-	-	-
COC(=O)c1nc(-c2ccccc2)oc1N(C)C	173	-	-	-	-
CNc1oc(-c2cccc3ccccc23)nc1C#N	+	-	-	-	-
C=C[C@@]1(C)CC(=O)[C@]2(O)[C@@]3(C)[C@@H](O)CCC(C)(C)[C@@H]3[C@H](OC(C)=O)[C@H](O)[C@@]2(C)O1	-	.	-	-	-
CS(=O)(=O)c1ccc(C(=O)OCc2nnc(-c3ccc(Cl)cc3)o2)cc1[N+](=O)[O-]	86.7	-	-	-	.
N#C/C(=C\c1ccc[nH]1)C(=O)N1CCCCC1	-	-	-	31.4	-
O=[N+]([O-])c1ccc(O)c(/C=N/Nc2ccccn2)c1	-	-	-	38	-
CCn1c(NC(=O)C(C)C)c2ccccc2nc1=O	-	-	-	-	-
CCCCc1cc(=O)oc2c(C)c(OCC(=O)NCC3CCC(C(=O)O)CC3)ccc12 (stereo not drawn)	-	-	-	-	-
Cc1cc(C)cc(Nc2ccc(C(=O)O)cc2N)c1	118	-	-	-	-
c1ccc(N=Nc2ccc(C3=NCCO3)cc2)cc1	-	.	-	36	-
CCCCNc1c(-c2ccc(OC)c(SC(C)CC)c2)nc2ccc(Cl)cn12 (stereo not drawn)	-	.	-	-	-
Cc1cc(N2CCOCC2)nc2ccc(NC(=O)CCC(=O)N3CCC(C)CC3)cc12	54	-	-	-	-
O=C1N/C(=N\N=C\c2ccccn2)SC1Cc1cccc(SC(F)F)c1 (stereo not drawn)	-	-	-	47	-
Cc1cc(OCC(=O)NCCc2ccc(Cl)cc2)c2c(C)cc(=O)oc2c1	-	-	-	-	-
CCC(Oc1ccc(C)c(C)c1)C(=O)N1CCCN(C)CC1 (stereo not drawn)	-	-	-	-	-
COc1c2c(nc3occc13)C(CC=C(C)C)(OC)C(=O)C=C2 (stereo not drawn)	-	-	-	-	-
CC(=NC1CC1)C1=C(O)c2ccccc2C1=O	-	-	-	37.6	-
N#C/C(=C1/CCCCCN1)c1nc2ccccc2[nH]1	-	-	-	39	-
N#C/C(=C\c1ccc(O)cc1)C(=O)N1CCCC1	-	-	-	-	-
C=CCOc1ccc(-c2nc3c(c(=O)[nH]c(=O)n3CCC)n2CCCC)cc1	-	-	-	-	-
Cc1onc(-c2ccccc2)c1C(=O)Nc1ccncc1	-	-	-	-	-
SMILES	FBA Mtb inh	3CLpro inhibitor	Vc quorum ag	GDH-TPI inh	PrPC surface inh
Cc1ccc(S(=O)(=O)n2ccc(-c3c(-c4ccc(F)cc4)noc3C)n2)cc1	.	.	.	.	-
Cc1ccc(C(=O)N/N=C/c2ccc3c(c2)OCO3)o1	-	-	-	40	-
CSc1nc2nccc(/C=C\c3ccccc3)n2n1	-	-	-	31.1	-
O=C(N/N=C/c1ccc(O)cc1)c1cc(-c2ccc3c(c2)OCO3)n[nH]1	-	-	-	-	25
O=c1c2ccccc2oc2c1ccc1ccccc12	36.0	.	-	-	.
CCOC(=O)Cn1cc(/C=N/NC(=O)c2ccc(C#N)cc2F)c2ccccc21	-	-	-	34	-
O=C(Nc1ccc(C(F)(F)F)cc1)c1ccccc1-n1cnnn1	-	.	-	-	-
CC(C)NC(=O)C(=O)NNC(=O)CCc1ccccc1	-	-	-	-	-
O=C(COC(=O)c1ccc(Cl)c(S(=O)(=O)N2CCCC2)c1)NC1CCCC1	-	-	-	-	-
CC(=O)NC(CSC(CC(=O)c1ccco1)c1ccc(C)cc1)C(=O)O (stereo not drawn)	-	-	-	31	-
CCC(C)Sc1ccc(-c2nc3ccc(C)cn3c2NCc2ccccc2)cc1OC (stereo not drawn)	116	.	-	42	.
Cc1ccc(/C=N/NC(=O)c2ccc(NC(=O)c3ccccc3Cl)cc2)o1	-	-	-	49.1	-
CCOC(=O)[C@]12CCCC=C1N(Cc1ccc(OC)cc1)C(=O)[C@@H]2CC(=O)NCCCCc1ccccc1	.	.	.	.	-
Nc1nccc(/C=C/c2c(Cl)cccc2Cl)n1	-	-	-	-	-
COc1ccc(-c2nc3ccc(C)cn3c2NCc2ccccc2)cc1SC1CCCCC1	-	.	-	-	.
NC(=O)[C@H]1CC2(CC(c3cccc(NC(=O)COc4ccc(Cl)cc4)c3)=NO2)CN1C(=O)c1ccc(Cl)cc1 (stereo partly drawn)	-	.	-	-	-
